Measured values taken from PubChem BioAssay (NCATS).
Where “and” joins values, the source holds several entries; their conditions need not be identical. Equal values may be shown once. Records with an inconclusive call do not appear. Calls of active or inactive are those of the source. Unless noted, the call rests on the fitted dose curve; in most records, active means well fitted curve in the direction sought with a large enough effect; inconclusive means small, poorly fitted or top-dose-only effect, or another doubt; inactive means no such curve, though single readings can be large; an effect the other way counts as inactive or inconclusive.

Legend:
[1] = biological target: Alpha-galactosidase A (Homo sapiens) (UniProt P06280); experiment: Counterscreen for Glucocerebrosidase Inhibitors: qHTS Assay for Human alpha-Galactosidase at pH 4.5 (AID 992); further: 0% is about no effect
How it was run: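 Enzyme at 2 nM final was combined with compound (0.7 nM to 77 uM) and 80 uM 4-methylumbelliferyl alpha-D-galactopyranoside in 50 mM citric acid, 0.005% Tween-20, pH 4.5. After 20 min at room temperature, fluorescence was read (Ex 365/Em 440 nm); AC50 came from Hill fits.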

[2] = biological target: alpha-glucosidase (Oryza sativa, rice) (UniProt Q653V4); experiment: Counterscreen for Glucocerebrosidase Inhibitors: qHTS Assay for Rice alpha-Glucosidase at pH 5.0 (AID 997);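 further: 0% = full activity with enzyme and -100% = basal without enzyme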
How it was run: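 Rice alpha-glucosidase (4 nM final) with 400 uM 4-methylumbelliferyl-alpha-D-glucopyranoside in citrate buffer pH 5.0, 20 min at room temperature, stopped at pH 10; fluorescence 365/440 nm, compounds 0.7 nM–77 uM, AC50 from Hill fits.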

[3] = Validation of Assay for Modulators of Lamin A Splicing (AID 1459; active means well fitted curve in the direction sought with a large enough effect in the signal ratio; the % refers to the signal ratio;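 further: cells exposed to compound for two days before reading; 0% is about no effect; ratio rise marks activators and ratio drop marks inhibitors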)
How it was run: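 Readout: ratio of GFP (500-530 nm) to RFP (575-640 nm) total object intensity by 488 nm laser-scanning cytometry after 48 hrs. Cells were HeLa S3 clones carrying lamin A-EGFP minigene plus DsRed2 viability reporter; vehicle 0.5% DMSO final.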

[4] = qHTS Assay for Lipid Storage Modulators (AID 1519; calls by dose curve; on activity change, negative = inhibition: on the % scale 0 is the no-effect control and ±100 the full control effect); conditions: Drosophila S3 cells, BODIPY lipid droplet/cell ratio, laser cytometry, cells loaded with oleic acid; for activity change, negative = inhibition: at 57.5 µM (top of the series)
How it was run: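 Cells seeded at 5,000 per well were treated with compounds over a concentration series and loaded with oleic acid (400 uM, as added). Lipid droplet fluorescence (488 nm excitation, 500-530 nm channel) was read by laser-scanning cytometry and normalized to 20 uM Triacsin C.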

[5] = biological target: DNA repair nuclease/redox regulator APEX1 (Homo sapiens) (UniProt P27695); experiment: qHTS Validation Assay for Inhibitors of the Human Apurinic/apyrimidinic Endonuclease 1 (APE1) (AID 1705; further: potency means the concentration at half of the fitted maximal effect;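 on activity change, negative = inhibition: TAMRA fluorescence gain over two minutes as APE1 cuts a quenched THF abasic duplex; on the % scale 0 is the no-effect control and ±100 the full control effect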)
How it was run: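 Read-out: TAMRA fluorescence (525 nm ex, 598 nm em) from cleavage of a quenched THF abasic-site duplex, 50 nM final; activity taken as intensity change between third and first of three reads 60 s apart.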

[6] = biological target: Endonuclease 4 (Escherichia coli (strain K12)) (UniProt P0A6C1); experiment: Counterscreen for APE1 Inhibitors: qHTS Validation Assay for Inhibitors of Endonuclease IV (AID 1708); further: potency means the concentration at half of the fitted maximal effect; on activity change, negative = inhibition: on the % scale 0 is the no-effect control and ±100 the full control effect
How it was run: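 Enzymatic AP-site incision assay using a double-stranded THF substrate labelled with TAMRA and BHQ-2; released fluorescence signals activity. Enzyme 2 nM, substrate 50 nM, 15 min compound preincubation.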

[7] = qHTS for differential inhibitors of proliferation of Plasmodium falciparum line 3D7 (AID 1876); further: potency means the concentration at half of the fitted maximal effect
[8] = Counterscreen for APE1 Inhibitors: Fluorescent Dye Displacement Validation Assay (AID 1707);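 further: plate controls were ThO with dsDNA and no compound for no effect and ThO without dsDNA for full effect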
How it was run: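 Thiazole Orange displacement from dsDNA: 250 nM ThO with 50 nM TAMRA-labelled abasic-site (tetrahydrofuran) duplex in 50 mM Tris-HCl pH7.5, 50mM NaCl, 2 mM MgCl2, 0.01% Tween-20. Loss of endpoint fluorescence (ex 480 nm, em 540 nm) flags DNA binders.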

[9] = qHTS for differential inhibitors of proliferation of Plasmodium falciparum line 7G8 (AID 1815);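 further: parasite growth measured after three days of incubation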; further: potency means the concentration at half of the fitted maximal effect;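 on activity change, negative = inhibition: plate controls were vehicle wells for no effect and reference inhibitor wells for full effect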
[10] = qHTS for differential inhibitors of proliferation of Plasmodium falciparum line GB4 (AID 1816); conditions: Potency: Plasmodium falciparum GB4 proliferation inhibition;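 further: parasite growth measured after 72 h incubation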; further: potency means the concentration at half of the fitted maximal effect;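 on activity change, negative = inhibition: 0% = vehicle DMSO and -100% = reference inhibitor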
[11] = measured here: cell count channel max response
[12] = measured here: lipid channel max response

Chain of DNA repair nuclease/redox regulator APEX1 (Homo sapiens) (P27695 whole entry, looked up): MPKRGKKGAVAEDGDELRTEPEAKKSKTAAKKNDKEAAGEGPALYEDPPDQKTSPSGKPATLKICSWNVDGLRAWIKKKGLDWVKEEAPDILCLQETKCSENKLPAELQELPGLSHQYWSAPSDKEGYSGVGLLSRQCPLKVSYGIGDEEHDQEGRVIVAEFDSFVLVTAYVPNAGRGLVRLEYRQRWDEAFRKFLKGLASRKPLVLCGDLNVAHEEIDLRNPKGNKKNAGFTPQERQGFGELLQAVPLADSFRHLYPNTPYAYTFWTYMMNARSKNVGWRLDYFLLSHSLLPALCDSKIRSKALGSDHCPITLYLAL
Chain of Alpha-galactosidase A (Homo sapiens) (P06280 whole entry, looked up): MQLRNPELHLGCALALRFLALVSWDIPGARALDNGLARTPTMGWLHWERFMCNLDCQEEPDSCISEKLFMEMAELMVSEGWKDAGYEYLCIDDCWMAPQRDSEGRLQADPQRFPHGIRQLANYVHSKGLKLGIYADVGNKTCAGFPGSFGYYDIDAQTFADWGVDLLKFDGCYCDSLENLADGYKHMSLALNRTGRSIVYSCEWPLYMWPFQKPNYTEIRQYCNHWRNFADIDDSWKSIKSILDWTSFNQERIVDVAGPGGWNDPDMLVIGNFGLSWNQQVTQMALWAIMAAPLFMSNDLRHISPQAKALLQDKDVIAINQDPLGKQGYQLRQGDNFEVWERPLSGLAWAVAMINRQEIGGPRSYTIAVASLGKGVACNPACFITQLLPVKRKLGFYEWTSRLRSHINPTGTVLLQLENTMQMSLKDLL

NS(=O)(=O)c1cccc2c1c([N+](=O)[O-])cc1nc(O)c(O)nc12
-22.6% and 10.1%: max response [4, 11]
inactive: outcome [1] | outcome [2] | outcome [3] | activity change, negative = inhibition [4] -1.05% and 1.23% | Potency [5] | Potency [6] | Potency [7]
-22.6% and 7.26%: max response [4, 12]

NCC(O)(CS(=O)(=O)O)c1ccc(Cl)cc1 (stereo not given)
inactive: outcome [3] | Potency [5] | Potency [8] | Potency [6] | Potency [9] | Potency [10] | Potency [7]

NCCCNCCCCNCCCN
13.5%: max response [4, 12]
9.8%: max response [4, 11]
inactive: outcome [1] | outcome [2] | outcome [3] | activity change, negative = inhibition [4] 1.21% | Potency [5] | Potency [9] | Potency [10] | Potency [7]

O=C(O)C1=CC(=C(c2ccc(O)c(C(=O)O)c2)c2ccc(O)c(C(=O)O)c2)C=CC1=O
active: Potency [6] 0.708 µM
22% and 58.3%: max response [4, 12]
inactive: outcome [1] | outcome [2] | outcome [3] | activity change, negative = inhibition [4] 3.23% and 0.986% | Potency [8]
16.1% and 56.8%: max response [4, 11]

Nc1ccc(-c2nc3ccc(-c4nc5ccc(N)cc5[nH]4)cc3[nH]2)cc1
inactive: outcome [1] | outcome [3] | activity change, negative = inhibition [4] -0.707%
-29.1%: max response [4, 11]
active: Potency [5] 28.2 µM | Potency [6] 22.4 µM | Potency [9] 0.794 µM | Potency [10] 0.891 µM | Potency [7] 0.355 µM
-26.6%: max response [4, 12]

COc1cc(C(O)C(=O)O)ccc1O (stereo not given)
inactive: outcome [3] | Potency [5] | Potency [8] | Potency [6] | Potency [9] | Potency [10] | Potency [7]

CC(=O)/C(C)=N/O
inactive: outcome [3] | Potency [5] | Potency [8] | Potency [6] | Potency [9] | Potency [10] | Potency [7]

O=C(O)c1cc2cc(F)ccc2[nH]1
14.4% and 31%: max response [4, 11]
inactive: outcome [1] | outcome [2] | outcome [3] | activity change, negative = inhibition [4] 8.59% and -0.743% | Potency [5] | Potency [6] | Potency [7]
24.2% and 29.2%: max response [4, 12]

NCC(O)c1ccc(O)c(O)c1 (stereo not given)
inactive: outcome [3] | Potency [5] | Potency [8] | Potency [6]

N[C@@H](Cc1ccc(F)cc1)C(=O)O
active: Potency [9] 12.6 µM | Potency [10] 14.1 µM | Potency [7] 11.2 µM
inactive: outcome [3] | Potency [5] | Potency [8] | Potency [6]

CCCCS(=N)(=O)CC[C@H](N)C(=O)O (stereo not given in full)
active: Potency [9] 12.6 µM | Potency [10] 11.2 µM
inactive: outcome [3] | Potency [5] | Potency [8] | Potency [6]

O=c1cc(O)cc(/C=C/c2ccc(O)c(O)c2)o1
inactive: outcome [3] | Potency [8] | Potency [6]
active: Potency [5] 0.794 µM | Potency [9] 8.91 µM | Potency [10] 12.6 µM

N=C(N)SCCN
12% and 0.318%: max response [4, 12]
inactive: outcome [1] | outcome [2] | outcome [3] | activity change, negative = inhibition [4] 1.32% and 3.68% | Potency [8] | Potency [6]
9.1% and -2.48%: max response [4, 11]

Nc1ncnc2c1ncn2C1CCCO1 (stereo not given)
inactive: outcome [3] | activity change, negative = inhibition [4] -1.26% | Potency [8] | Potency [6] | Potency [9] | Potency [10] | Potency [7]
24.9%: max response [4, 11]
22.8%: max response [4, 12]

OC[C@H]1NC[C@@H](O)[C@@H]1O
inactive: outcome [3] | Potency [5] | Potency [8] | Potency [6] | Potency [9] | Potency [10] | Potency [7]

O=C(O)c1ccccc1Nc1ccccc1
2.57% and -16.2%: max response [4, 11]
inactive: outcome [1] | outcome [2] | outcome [3] | activity change, negative = inhibition [4] 7.05% and 0.0171% | Potency [5] | Potency [6] | Potency [9] | Potency [10] | Potency [7]
11.5% and -17.1%: max response [4, 12]
